PubChem BioAssay
For some of these results: Potency and affinity values are given separately. The source made the active and inactive calls. Unless noted, no rule for the calls is given here.

Experiments:
[1] = antimalarial activity against Dd2 strain (AID 2302;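 active = growth inhibition above 50% at the single 2 µM test dose, taken to imply half-maximal potency below 2 µM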;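 also: 0% = DMSO untreated growth and 100% = chloroquine plus artemisinin killed control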); conditions: P. falciparum Dd2 in RBCs, LDH growth readout, 72 h; at 2 µM; active compounds read high
[2] = human hepatoma cell viability loss – ATP luminescence, cytotoxicity control for P. falciparum antimalarial project, primary screen (AID 2303;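 active = inhibition above 50%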;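 also: 0% = DMSO wells and 100% = digitonin-killed cells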); conditions: HepG2 viability, 24-48 h, at 10 µM, active compounds read high
[3] = molecular target: L-lactate dehydrogenase (Plasmodium falciparum (isolate CDC / Honduras)) (UniProt Q27743); test: PfLDH activity inhibition – cell lysate, 3D7 strain, counter-screen for P. falciparum growth inhibition project (AID 2304);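 also: 0% = vehicle and 100% = reference inhibitor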; conditions: P. falciparum 3D7 crude extract, LDH APAD/NBT absorbance; at 2 µM; active compounds read high
Chain of L-lactate dehydrogenase (Plasmodium falciparum (isolate CDC / Honduras)) (Q27743 whole entry, looked up): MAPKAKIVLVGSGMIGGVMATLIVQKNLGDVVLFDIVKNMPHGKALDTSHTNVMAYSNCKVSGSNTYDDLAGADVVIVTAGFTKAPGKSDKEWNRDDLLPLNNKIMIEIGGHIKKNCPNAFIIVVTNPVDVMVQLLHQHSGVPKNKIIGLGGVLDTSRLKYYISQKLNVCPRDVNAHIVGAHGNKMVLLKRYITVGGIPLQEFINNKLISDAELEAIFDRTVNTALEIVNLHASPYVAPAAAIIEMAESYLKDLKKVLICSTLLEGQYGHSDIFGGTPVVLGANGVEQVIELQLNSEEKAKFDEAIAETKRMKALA

[4] = inhibition of 3D7 malaria parasite growth – strain 3D7 (AID 2306);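 also: 0% = DMSO wells and 100% = chloroquine plus artemisinin control wells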; conditions: P. falciparum 3D7 erythrocytic growth, LDH absorbance, 72 h; at 2 µM; active compounds read high
[5] = molecular target: Calcium-dependent protein kinase 1 (Plasmodium falciparum (isolate 3D7)) (UniProt P62344); test: PfCDPK1 kinase inhibitors, biochemical, TCAMS library (AID 1159585; cut-off not given, nearly all actives have IC50 up to about 0.98 µM;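 also: inhibitors leave more ATP so luminescence rises with inhibition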); conditions: recombinant PfCDPK1, Kinase-Glo ATP depletion luminescence
Chain of Calcium-dependent protein kinase 1 (Plasmodium falciparum (isolate 3D7)) (P62344 whole entry, looked up): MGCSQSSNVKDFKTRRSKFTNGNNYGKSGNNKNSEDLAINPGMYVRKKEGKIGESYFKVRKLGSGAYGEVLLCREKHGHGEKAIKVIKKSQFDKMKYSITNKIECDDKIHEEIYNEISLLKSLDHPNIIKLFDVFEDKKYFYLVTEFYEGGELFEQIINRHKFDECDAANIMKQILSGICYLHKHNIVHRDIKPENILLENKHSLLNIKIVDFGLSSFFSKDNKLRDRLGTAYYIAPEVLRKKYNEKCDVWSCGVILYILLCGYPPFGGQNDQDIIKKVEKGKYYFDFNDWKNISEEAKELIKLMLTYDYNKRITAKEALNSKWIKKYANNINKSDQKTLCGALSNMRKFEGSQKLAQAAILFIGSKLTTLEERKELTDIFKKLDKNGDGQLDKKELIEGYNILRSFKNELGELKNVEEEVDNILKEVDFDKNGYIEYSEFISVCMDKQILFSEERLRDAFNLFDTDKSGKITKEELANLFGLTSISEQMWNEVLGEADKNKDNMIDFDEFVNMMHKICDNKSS

[6] = molecular target: Plasmodium falciparum protein kinase 6 (PK6, PF3D7_1337100) (UniProt Q8IDW1); test: PfPK6 kinase inhibitors, biochemical, TCAMS library (AID 1159586); conditions: recombinant PfPK6, Kinase-Glo ATP depletion luminescence
Chain of Plasmodium falciparum protein kinase 6 (PK6, PF3D7_1337100) (Q8IDW1 1-305): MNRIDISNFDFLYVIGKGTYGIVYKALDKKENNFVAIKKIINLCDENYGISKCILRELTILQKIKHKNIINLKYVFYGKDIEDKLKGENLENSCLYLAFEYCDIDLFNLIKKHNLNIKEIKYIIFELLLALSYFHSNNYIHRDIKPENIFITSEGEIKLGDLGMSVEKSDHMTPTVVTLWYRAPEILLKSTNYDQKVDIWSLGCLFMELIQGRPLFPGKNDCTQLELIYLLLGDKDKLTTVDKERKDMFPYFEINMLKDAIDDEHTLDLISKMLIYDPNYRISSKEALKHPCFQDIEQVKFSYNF

[7] = molecular target: Protein kinase 7 (PK7), Plasmodium falciparum 3D7 (PF3D7_0213400) (UniProt Q7YTF7); test: inhibition of Plasmodium PK7 catalytic activity – biochemical, TCAMS antimalarial set, Kinase-Glo luminescence (AID 1159587); conditions: recombinant PfPK7, Kinase-Glo ATP depletion luminescence
Chain of Protein kinase 7 (PK7), Plasmodium falciparum 3D7 (PF3D7_0213400) (Q7YTF7 1-343): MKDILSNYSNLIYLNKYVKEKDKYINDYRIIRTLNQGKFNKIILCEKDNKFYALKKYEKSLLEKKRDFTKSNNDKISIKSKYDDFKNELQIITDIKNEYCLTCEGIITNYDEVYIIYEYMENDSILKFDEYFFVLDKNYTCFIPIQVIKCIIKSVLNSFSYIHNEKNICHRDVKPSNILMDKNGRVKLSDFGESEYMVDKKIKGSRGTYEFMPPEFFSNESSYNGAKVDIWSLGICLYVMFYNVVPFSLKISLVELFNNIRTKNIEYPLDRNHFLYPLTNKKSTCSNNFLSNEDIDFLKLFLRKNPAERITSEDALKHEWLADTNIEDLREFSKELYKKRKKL

[8] = molecular target: Calcium-dependent protein kinase 4 (Plasmodium falciparum (isolate 3D7)) (UniProt Q8IBS5); test: PfCDPK4 kinase inhibitors, biochemical, TCAMS library (AID 1159588; cut-off not given, nearly all actives have IC50 up to about 0.91 µM); conditions: recombinant PfCDPK4, Kinase-Glo ATP depletion luminescence
Chain of Calcium-dependent protein kinase 4 (Plasmodium falciparum (isolate 3D7)) (Q8IBS5 whole entry, looked up): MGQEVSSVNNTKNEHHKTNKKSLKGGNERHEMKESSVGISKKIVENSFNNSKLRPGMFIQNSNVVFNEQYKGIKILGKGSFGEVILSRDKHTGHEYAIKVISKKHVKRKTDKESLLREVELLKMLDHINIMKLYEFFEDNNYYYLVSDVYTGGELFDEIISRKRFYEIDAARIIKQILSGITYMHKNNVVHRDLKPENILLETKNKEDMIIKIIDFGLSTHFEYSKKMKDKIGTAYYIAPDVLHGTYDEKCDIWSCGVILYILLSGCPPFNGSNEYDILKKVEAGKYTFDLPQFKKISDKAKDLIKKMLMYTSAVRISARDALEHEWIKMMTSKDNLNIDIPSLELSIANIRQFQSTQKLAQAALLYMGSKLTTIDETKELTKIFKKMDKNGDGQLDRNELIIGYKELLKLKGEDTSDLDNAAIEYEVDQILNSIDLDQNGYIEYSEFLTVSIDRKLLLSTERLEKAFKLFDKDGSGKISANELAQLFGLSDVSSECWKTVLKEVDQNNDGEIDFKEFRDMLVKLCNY

Cc1nc(N)nc(N)c1-c1ccc(Br)cc1
active: growth inhibition [4] 98%
inactive: growth inhibition [1] 1% | inhibition [2] 46% | inhibition [3] 3% | outcome [5] | outcome [6] | outcome [7] | outcome [8]

Cc1[nH]c2ccc(-c3ccccc3)cc2c(=O)c1Br
active: growth inhibition [1] 97% | growth inhibition [4] 97%
inactive: inhibition [2] -13% | inhibition [3] 4% | outcome [5] | outcome [6] | outcome [7] | outcome [8]

COc1cc2c(C3CCN(CC4CCN(C(=O)/C=C/c5ccc(Cl)c(Cl)c5)CC4)CC3)c[nH]c2cn1
inactive: inhibition [2] 27% | inhibition [3] -1% | outcome [5] | outcome [6] | outcome [7] | outcome [8]
active: growth inhibition [1] 88% | growth inhibition [4] 101%

Oc1ccc(CCNc2nc(NCc3cccc(OCc4cccc(F)c4)c3)nc(N3CCNCC3)n2)cc1
inactive: growth inhibition [1] -7% | inhibition [2] 27% | inhibition [3] -3% | outcome [5] | outcome [6] | outcome [7] | outcome [8]
active: growth inhibition [4] 86%

CCc1c(CCNCCCCCCNCCc2ccc(OC)c(OC)c2CC)ccc(OC)c1OC
active: inhibition [2] 58% | growth inhibition [4] 100%
inactive: growth inhibition [1] 1% | inhibition [3] 0% | outcome [5] | outcome [6] | outcome [7] | outcome [8]

CCN1CCN(CCCNc2ccnc3cc(Cl)ccc23)CC1
inactive: inhibition [2] 7% | inhibition [3] 2% | outcome [5] | outcome [6] | outcome [7] | outcome [8]
active: growth inhibition [1] 77% | growth inhibition [4] 101%

COc1cc(C(=O)Nc2ccc(-c3nc4ccccc4[nH]3)cc2)cc(OC)c1OC
active: growth inhibition [4] 99%
inactive: growth inhibition [1] 33% | inhibition [2] 13% | inhibition [3] -8% | outcome [5] | outcome [6] | outcome [7] | outcome [8]

CCN(CC)CCN(Cc1ccc(-c2ccc(C(F)(F)F)cc2)cc1)C(=O)Cn1c(SCc2ccc(F)cc2)nc(=O)c2ccccc21
active: growth inhibition [4] 98%
inactive: growth inhibition [1] 48% | inhibition [2] 47% | inhibition [3] 6% | outcome [5] | outcome [6] | outcome [7] | outcome [8]

COc1cc(Cc2cnc(N)nc2N)cc(OCCCN2C(=O)c3ccccc3C2=O)c1OC
inactive: growth inhibition [1] -3% | inhibition [2] -1% | inhibition [3] 1% | outcome [5] | outcome [6] | outcome [7] | outcome [8]
active: growth inhibition [4] 96%

CCOc1ccccc1CNc1nccc(NCc2ccccc2OC)n1
inactive: inhibition [3] -2% | outcome [5] | outcome [6] | outcome [7] | outcome [8]
active: growth inhibition [1] 66% | inhibition [2] 50% | growth inhibition [4] 87%

COc1cc(NC(=O)c2sc(-c3ccc(Cl)cc3)cc2Cl)ccc1OCCN1CCCC1
active: inhibition [2] 72% | growth inhibition [4] 93%
inactive: growth inhibition [1] 21% | inhibition [3] 4% | outcome [5] | outcome [6] | outcome [7] | outcome [8]

CC(C)c1ccc(OCC(O)CN(CCN2CCOCC2)C(=O)Nc2ccc(Br)cc2)cc1 (stereo not drawn)
inactive: growth inhibition [1] 44% | inhibition [2] 6% | inhibition [3] -2% | outcome [5] | outcome [6] | outcome [7] | outcome [8]
active: growth inhibition [4] 98%

Cc1cc(N2CCCCC2)nc2ccc(NC(=O)c3cccc([N+](=O)[O-])c3)cc12
active: growth inhibition [1] 99% | growth inhibition [4] 95%
inactive: inhibition [2] 9% | inhibition [3] 2% | outcome [5] | outcome [6] | outcome [7] | outcome [8]

O=c1ccc(-c2nc3cc(Cl)c(Cl)cc3n2Cc2ccc(Cl)cc2Cl)c[nH]1
inactive: inhibition [2] -8% | inhibition [3] -8% | outcome [5] | outcome [6] | outcome [7] | outcome [8]
active: growth inhibition [1] 67% | growth inhibition [4] 88%

Oc1ccc(CN2CC[C@@H](N3CCN(CCc4ccccc4)CC3)[C@H](O)C2)cc1Cl
inactive: inhibition [2] 0% | inhibition [3] 2% | outcome [5] | outcome [6] | outcome [7] | outcome [8]
active: growth inhibition [1] 77% | growth inhibition [4] 100%

O=c1cc(NCCCNCc2cc3c(Cl)cc(Cl)cc3[nH]2)[nH]c2ccccc12
inactive: growth inhibition [1] -2% | inhibition [2] -10% | inhibition [3] -3% | outcome [5] | outcome [6] | outcome [7] | outcome [8]
active: growth inhibition [4] 101%

CN(C)CCOc1ccc(N2CCN(CCCCNC(=O)c3ccc(NC(=O)c4ccc(Cl)cc4)cc3)CC2)cc1
active: growth inhibition [1] 98% | growth inhibition [4] 99%
inactive: inhibition [2] 13% | inhibition [3] 0% | outcome [5] | outcome [6] | outcome [7] | outcome [8]

COc1ccc2c(=O)c(C3CCC(c4ccc(Cl)cc4)CC3)c(C)[nH]c2c1 (stereo not drawn)
active: growth inhibition [1] 84% | growth inhibition [4] 97%
inactive: inhibition [2] 2% | inhibition [3] 1% | outcome [5] | outcome [6] | outcome [7] | outcome [8]

CC(C)(C)[C@@H](Nc1ccc(C#N)c2ccccc12)C(=O)NC1(Cc2ccc(O)c(Br)c2)CCCC1
inactive: growth inhibition [1] 16% | inhibition [2] 2% | inhibition [3] -2% | outcome [5] | outcome [6] | outcome [7] | outcome [8]
active: growth inhibition [4] 84%

CC(C)(C)c1ccc(S(=O)(=O)Nc2ccccc2Cn2nc(N3CCNCC3)ccc2=O)cc1
active: growth inhibition [1] 97% | growth inhibition [4] 98%
inactive: inhibition [2] -5% | inhibition [3] 2% | outcome [5] | outcome [6] | outcome [7] | outcome [8]

CCC[C@@H](/C=N/N(C)C(=O)OC(C)(C)C)NC(=O)[C@H](CC(C)C)NC(=O)c1cc2cccc(OC)c2o1
inactive: inhibition [2] 5% | inhibition [3] 6% | outcome [5] | outcome [6] | outcome [7] | outcome [8]
active: growth inhibition [1] 61% | growth inhibition [4] 88%

COc1cc(OC)cc(-c2nn(-c3ccc([N+](=O)[O-])cc3C#N)c(=S)n2Cc2ccco2)c1
active: growth inhibition [1] 100% | growth inhibition [4] 100%
inactive: inhibition [2] 11% | inhibition [3] -6% | outcome [5] | outcome [6] | outcome [7] | outcome [8]

Cc1onc(-c2ccccc2)c1-c1nc(NCCC(c2ccccc2)c2ccccc2)no1
inactive: inhibition [2] -4% | inhibition [3] -7% | outcome [5] | outcome [6] | outcome [7] | outcome [8]
active: growth inhibition [1] 78% | growth inhibition [4] 100%

COc1ccc2ncc(F)c([C@@H](O)CN3CCC(NCc4cc(C#N)c5c(c4)CCO5)CC3)c2n1
inactive: inhibition [2] 15% | inhibition [3] 4% | outcome [5] | outcome [6] | outcome [7] | outcome [8]
active: growth inhibition [1] 50% | growth inhibition [4] 92%

COc1ccc(CCCON2C(N)=NC(N)=NC2(C)C)cc1
inactive: inhibition [3] -1% | outcome [5] | outcome [6] | outcome [7] | outcome [8]
active: growth inhibition [1] 94% | inhibition [2] 61% | growth inhibition [4] 95%

COc1cccc(NC(=O)NC2CCN(c3ccnc(Nc4cc(OC)c(OC)c(OC)c4)n3)C2)c1 (stereo not drawn)
inactive: inhibition [2] 8% | inhibition [3] -2% | outcome [5] | outcome [6] | outcome [7] | outcome [8]
active: growth inhibition [1] 57% | growth inhibition [4] 95%

Cc1ccc2c(Cc3cnc(N)nc3N)cc(C)c(N)c2n1
inactive: inhibition [2] -19% | inhibition [3] -2% | outcome [5] | outcome [6] | outcome [7] | outcome [8]
active: growth inhibition [1] 92% | growth inhibition [4] 91%

CC(C)(C)c1ccc(NC(=O)c2cccc(CN3CCCN(CC4CCCCC4)CC3)c2)cc1
active: inhibition [2] 97% | growth inhibition [4] 93%
inactive: growth inhibition [1] 47% | inhibition [3] 1% | outcome [5] | outcome [6] | outcome [7] | outcome [8]

CC(Nc1ccc2c(c1)CCC2)C(=O)Nc1cc(C(F)(F)F)ccc1N1CCOCC1 (stereo not drawn)
active: growth inhibition [1] 100% | growth inhibition [4] 100%
inactive: inhibition [2] -3% | inhibition [3] -1% | outcome [5] | outcome [6] | outcome [7] | outcome [8]

CC(C)(C)c1ccc(CN2CCC(NC(=O)c3ccc(-c4cccc(C(F)(F)F)c4)s3)CC2)cc1
active: growth inhibition [1] 96% | inhibition [2] 97% | growth inhibition [4] 100%
inactive: inhibition [3] -5% | outcome [5] | outcome [6] | outcome [7] | outcome [8]

Cc1ccccc1C1CCN(c2ccc(C(=O)Nc3ccccc3)cn2)CC1
inactive: inhibition [3] -2% | outcome [5] | outcome [6] | outcome [7] | outcome [8]
active: growth inhibition [1] 94% | inhibition [2] 53% | growth inhibition [4] 95%

CC(C(=O)Nc1ccc(Br)cc1Br)N1CCN(C(=O)c2ccco2)CC1 (stereo not drawn)
inactive: inhibition [2] 3% | inhibition [3] -3% | outcome [5] | outcome [6] | outcome [7] | outcome [8]
active: growth inhibition [1] 84% | growth inhibition [4] 91%

Cc1cc(C)c(S(=O)(=O)N2CCCCC(c3cccc(C(F)(F)F)c3)=N2)c(C)c1
inactive: inhibition [2] -1% | inhibition [3] -2% | outcome [5] | outcome [6] | outcome [7] | outcome [8]
active: growth inhibition [1] 95% | growth inhibition [4] 94%

CC(C)COc1ccc(Cl)cc1Cc1ccc(-c2nc3ccc(CCN4CCCC4)cc3[nH]2)o1
active: growth inhibition [1] 94% | growth inhibition [4] 100%
inactive: inhibition [2] 34% | inhibition [3] 1% | outcome [5] | outcome [6] | outcome [7] | outcome [8]

O=C(/C=C/c1ccc(Cl)c(Cl)c1)NCCCCCN1CCC(NC(=O)Nc2cc(Cl)cc(Cl)c2)CC1
inactive: growth inhibition [1] 5% | inhibition [3] -8% | outcome [5] | outcome [6] | outcome [7] | outcome [8]
active: inhibition [2] 98% | growth inhibition [4] 94%

Cc1cccc(C)c1CNc1ccnc2ccccc12
inactive: growth inhibition [1] 10% | inhibition [3] -1% | outcome [5] | outcome [6] | outcome [7] | outcome [8]
active: inhibition [2] 59% | growth inhibition [4] 92%

C[C@@H]1CN(c2ncc(-c3ccc(CNC4Cc5ccccc5C4)cc3)cn2)C[C@H](C)N1
inactive: inhibition [2] 27% | inhibition [3] -10% | outcome [5] | outcome [6] | outcome [7] | outcome [8]
active: growth inhibition [1] 78% | growth inhibition [4] 85%

COc1ccc(NC(=O)c2cc(NC(=O)C3(N)CC3)c(=O)n(Cc3ccc(C(N)=O)cc3)c2)cc1
inactive: inhibition [2] 21% | inhibition [3] 3% | outcome [5] | outcome [6] | outcome [7] | outcome [8]
active: growth inhibition [1] 72% | growth inhibition [4] 95%

Fc1ccc2nc(-c3ccc(-c4ccc(CN5CCC(CCN6CCCCC6)CC5)cc4)cc3)[nH]c2c1
active: growth inhibition [1] 100% | inhibition [2] 98% | growth inhibition [4] 100%
inactive: inhibition [3] -9% | outcome [5] | outcome [6] | outcome [7] | outcome [8]

Cc1ccc(Cc2cnc(NCCSCc3ccc(CN(C)C)s3)[nH]c2=O)cn1
inactive: growth inhibition [1] -5% | inhibition [2] 3% | inhibition [3] 0% | outcome [5] | outcome [6] | outcome [7] | outcome [8]
active: growth inhibition [4] 95%

CCCCCCCc1[nH]c2ccccc2c(=O)c1C
active: growth inhibition [1] 96% | growth inhibition [4] 97%
inactive: inhibition [2] 48% | inhibition [3] 2% | outcome [5] | outcome [6] | outcome [7] | outcome [8]
